Compounds with a hit are over-represented: about 2.6% of the library has one in this group of screens.
eIF4H FP inh: inhibitors of RNA binding by human eIF4H; hit rate 0.94% among 290,000; AID 2012; eIF4H fluorescence polarization binding assay; Q15056; inhibition, % at 35 µM;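 also: calls also rest on retests at 20 µM and on dose response follow-up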
PABP FP inh: blocks human PABP binding to poly(A) RNA; fluorescence polarization; calls only at 35 µM; hit rate 1% among 290,000;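 also: calls also rest on retests at 20 µM and on dose response follow-up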
PHOSPHO1 inh: blocks human PHOSPHO1 phosphatase activity; Q8TCT1; recombinant PHOSPHO1, absorbance phosphatase assay; inhibition, % at 13.3 µM; hit rate 1.1% among 290,000; AID 1565; in the data active = inhibition above about 60%
APOBEC3A inh: human APOBEC3A DNA deaminase inhibition | recombinant A3A, FAM/TAMRA ssDNA deamination fluorescence | inhibition, % at 20 µM | hit rate 0.41% among 330,000 | P31941;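 active = at least 40% inhibition at 20 µM here, with at most 30% in a related deaminase screen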;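 also: plate controls were A3A with DMSO for no effect and wells lacking A3A enzyme for full effect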
Target sequence (P31941 whole entry, looked up): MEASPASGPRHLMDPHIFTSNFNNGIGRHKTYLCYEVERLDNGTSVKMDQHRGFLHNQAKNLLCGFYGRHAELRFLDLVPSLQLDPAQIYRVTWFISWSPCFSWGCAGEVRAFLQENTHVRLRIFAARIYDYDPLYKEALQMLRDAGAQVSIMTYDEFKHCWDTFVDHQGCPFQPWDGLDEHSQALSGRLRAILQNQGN
A3G deaminase: APOBEC3G (human) deaminase inhibition; Q9HC16; recombinant A3G, ssDNA deamination FAM/TAMRA fluorescence; hit rate 0.28% among 330,000; inhibition, % at 20 µM;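 active = inhibition of at least 40% at 20 µM, with no more than 30% in the related APOBEC3A deaminase screen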;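 also: plate controls were DMSO wells with A3G for no effect and wells lacking A3G enzyme for full effect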
PABP1 MLLE inh: blocks PAM2 peptide binding to the PABP1 MLLE domain | inhibition, % at 20 µM | AID 588489 | P11940 | hit rate 0.36% among 360,000 | GST-MLLE / FITC-PAM2 fluorescence polarization; in the data active = inhibition above about 35%, passing the limit was not always enough;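 also: plate controls were DMSO wells with GST-MLLE for no effect and wells lacking GST-MLLE protein for full effect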
* marks the source's active call; other numbers are inactive results. Unless noted, no rule for the calls is given here.

Nc1cc2c(cc1Cl)-c1ccccc1C2=NO was read as PABP1 MLLE inh -12.8.
Cc1ccc(NC(=S)NNC(=O)c2c([N+](=O)[O-])c(C)nn2C)cc1 was read as eIF4H FP inh 5.9, PABP FP inh inactive, PHOSPHO1 inh 76.1*, APOBEC3A inh 13.2, A3G deaminase -1.7 and PABP1 MLLE inh -13.7.
For Cc1ccc(Sc2c(C)[nH]n(C(C)(C)C)c2=O)cc1 the results were eIF4H FP inh -12.8, PABP FP inh inactive, PHOSPHO1 inh 52.4, APOBEC3A inh -1.6, A3G deaminase -11.0 and PABP1 MLLE inh 28.1.
For Clc1ccccc1-c1nnc2sc(C3COc4ccccc4O3)nn12 (stereo not given) the results were eIF4H FP inh -9.1, PABP FP inh inactive, PHOSPHO1 inh 80.2*, APOBEC3A inh 0.9, A3G deaminase -1.3 and PABP1 MLLE inh -46.1.
For O=C(c1ccco1)N1CCN(Cc2nc(Cc3ccccc3)no2)CC1 the results were eIF4H FP inh 0.9, PABP FP inh inactive, PHOSPHO1 inh 60.1*, APOBEC3A inh 1.2, A3G deaminase -14.5 and PABP1 MLLE inh 9.7.
`O=[N+]([O-])/C(=C\Nc1ccccc1Cl)S(=O)(=O)c1ccccc1` gave eIF4H FP inh 2.7, PABP FP inh inactive, PHOSPHO1 inh 86.6*, APOBEC3A inh -1.2, A3G deaminase -1.4 and PABP1 MLLE inh 1.6.
Screening Cc1cc(NC(=O)COC(=O)c2ccccc2[N+](=O)[O-])no1 returned eIF4H FP inh 1.8, PABP FP inh inactive, PHOSPHO1 inh 27.7, APOBEC3A inh -1.9, A3G deaminase -8.2 and PABP1 MLLE inh -3.0.
Cc1ccc(S(=O)(=O)Nc2ccc(Br)cc2C(NCC(=O)O)c2ccccc2)cc1 (stereo not given) was read as eIF4H FP inh 2.5, PABP FP inh inactive, PHOSPHO1 inh 17.8, APOBEC3A inh -1.5, A3G deaminase -11.5 and PABP1 MLLE inh -3.3.
`CCN(CC)CCN1C(=O)c2cccc3cc(N)cc(c23)C1=O` gave eIF4H FP inh 91.4*, PABP FP inh active, PHOSPHO1 inh 28.5, APOBEC3A inh 18.9, A3G deaminase -7.7 and PABP1 MLLE inh 105.3.
For CCC1C(=O)NCCN1C(=O)c1cccc(OC2CCN(S(=O)(=O)N(C)C)CC2)c1 (stereo not given) the results were PHOSPHO1 inh 64.0*, APOBEC3A inh -6.1, A3G deaminase -4.1 and PABP1 MLLE inh -3.4.
For COc1ccc(N2C(=O)CC(N(CCc3ccccc3)C(=O)/C=C/C(=O)O)C2=O)cc1 (stereo not given) the results were eIF4H FP inh 5.5, PABP FP inh inactive, PHOSPHO1 inh 64.2*, APOBEC3A inh 1.1, A3G deaminase -3.5 and PABP1 MLLE inh -7.8.
Screening Cc1ccccc1S(=O)(=O)NC(=O)C1(C)CCN1C(=O)CCc1cccs1 (stereo not given) returned PABP1 MLLE inh 1.2.
`CSC1=NS(=O)(=O)c2c(C)nn(C)c2S1` gave eIF4H FP inh 4.8, PABP FP inh inactive, PHOSPHO1 inh 90.4*, APOBEC3A inh 2.3, A3G deaminase 39.2 and PABP1 MLLE inh -50.0.
For CC(C)(C)Cc1c(-c2cccc(Br)c2)nc2ccc(Cl)cn12 the results were PABP1 MLLE inh -16.1.
Screening CC(C)C1Cc2c(C#N)c(N)n(C)c(=S)c2CO1 (stereo not given) returned eIF4H FP inh 15.5, PABP FP inh inactive, PHOSPHO1 inh 68.5*, APOBEC3A inh -4.1, A3G deaminase -4.1 and PABP1 MLLE inh -114.0.
Cc1cccc(N(CC(=O)NC(C)(C)C)C(=O)CCC(=O)Nc2nccs2)c1 was read as eIF4H FP inh -8.9, PABP FP inh inactive, PHOSPHO1 inh 31.1, APOBEC3A inh 1.0, A3G deaminase -3.6 and PABP1 MLLE inh -1.7.
Screening CCOC(=O)C1CCN(C(=O)C2CC(=O)N(c3ccc4c(c3)OCCO4)C2)CC1 (stereo not given) returned eIF4H FP inh 19.3, PABP FP inh active, PHOSPHO1 inh -35.5, APOBEC3A inh 2.0, A3G deaminase -7.7 and PABP1 MLLE inh -1.9.
`C=CCOc1ccccc1C1C2=C(CC(C)(C)CC2=O)Nc2c1c(=O)n(C)c(=O)n2C` (stereo not given) gave eIF4H FP inh 1.5, PABP FP inh inactive, PHOSPHO1 inh 20.6, APOBEC3A inh 2.1, A3G deaminase -2.7 and PABP1 MLLE inh -7.5.
For O=C(CCN1CCN(c2ccccc2)CC1)N/N=C/c1ccc(O)c(O)c1O the results were eIF4H FP inh 94.7, PABP FP inh active, PHOSPHO1 inh -5.2 and PABP1 MLLE inh 19.1.
Screening Cn1cnnc1SCC(=O)c1cc2ccccc2o1 returned eIF4H FP inh 6.8, PABP FP inh inactive, PHOSPHO1 inh -5.9, APOBEC3A inh -2.5, A3G deaminase -8.4 and PABP1 MLLE inh -39.5.
Screening CCc1noc(C)c1C(=O)N(C)CC(=O)Nc1ccc(F)c(F)c1F returned APOBEC3A inh -1.0, A3G deaminase -3.6 and PABP1 MLLE inh 5.7.
For N#CC1=C2SCN(Cc3ccccc3)CN2C(=O)CC1c1cccs1 (stereo not given) the results were eIF4H FP inh 12.6, PABP FP inh inactive, PHOSPHO1 inh 67.5*, APOBEC3A inh -6.3, A3G deaminase -1.5 and PABP1 MLLE inh -9.7.
For Cc1csc(NC(=O)/C=C/c2ccco2)n1 the results were eIF4H FP inh 81.8, PABP FP inh active, PHOSPHO1 inh -6.0, APOBEC3A inh 0.1, A3G deaminase -1.7 and PABP1 MLLE inh -6.5.
Screening COc1ccc(OC)c(NC(=O)NNS(=O)(=O)c2ccc(C)cc2C)c1 returned eIF4H FP inh -5.0, PABP FP inh inactive, PHOSPHO1 inh 36.6, APOBEC3A inh 0.0, A3G deaminase 1.9 and PABP1 MLLE inh -17.9.
`CC(=O)C1=CCC(c2ccc(Cl)cc2)N(S(=O)(=O)c2ccccc2C)C1` (stereo not given) gave PABP1 MLLE inh 3.7.
`CC(O)/C=C/c1ccc2ccccc2n1` (stereo not given) gave eIF4H FP inh 1.2, PABP FP inh inactive, PHOSPHO1 inh 5.0, APOBEC3A inh -1.0, A3G deaminase -5.3 and PABP1 MLLE inh 38.3*.
Cc1cc(-c2n[nH]c(=S)n2/N=C/C(Cl)=C/c2ccccc2)n[nH]1 was read as eIF4H FP inh -8.2, PABP FP inh inactive, PHOSPHO1 inh 41.6, APOBEC3A inh -2.6, A3G deaminase 25.0 and PABP1 MLLE inh -18.8.
Screening COc1ccc2ccccc2c1C1CC(=O)N2CN(Cc3ccco3)CSC2=C1C#N (stereo not given) returned eIF4H FP inh -4.5, PABP FP inh inactive, PHOSPHO1 inh 71.9*, APOBEC3A inh -2.1, A3G deaminase -1.2 and PABP1 MLLE inh -23.8.
For CCCCc1c(O)nc(SCC(=O)Nc2cccc3ccccc23)n(-c2ccccc2OC)c1=O the results were eIF4H FP inh -2.8, PABP FP inh inactive, PHOSPHO1 inh 1.8, APOBEC3A inh -6.0, A3G deaminase -3.2 and PABP1 MLLE inh 41.4*.
Cc1cccc(-c2nnc(SCC(=O)NCc3ccc4c(c3)OCO4)n2C)c1 was read as eIF4H FP inh -15.0, PABP FP inh inactive, PHOSPHO1 inh 72.0*, APOBEC3A inh -3.2, A3G deaminase -5.3 and PABP1 MLLE inh -8.7.
`Cn1c(O)c(N=NC(=O)c2ccccc2O)c2ccccc21` gave eIF4H FP inh -5.4, PABP FP inh inactive, PHOSPHO1 inh 24.8, APOBEC3A inh 2.0, A3G deaminase -3.9 and PABP1 MLLE inh 4.7.

Source: PubChem (Sanford-Burnham Center for Chemical Genomics)
